{
  "source": "PubChem BioAssay (NCI)",
  "note": "This is part of a sample that, as a whole, favours compounds with a hit. Of some 83,000 tested, about 20% had one in any assay.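 Interpretation: 100, growth as untreated; towards 0, rising growth inhibition; 0, no net growth; 0 to -100, cell death. Compounds scoring below 10 were considered active.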 Active and inactive are the calls of the source.",
  "data": [
    {"tested_on": "IGROV1 ovarian", "assay": "NCI-60 one-dose screen, 48 h (100 = growth as untreated, 0 = no growth, -100 = all killed)", "conditions": "10 µM unless noted", "experimental": "Growth inhibition of the IGROV1 human tumor cell line is measured as a screen for anti-cancer activity. Cells are grown in 96 well plates and exposed to the test compound for 48 hours. Compounds are tested at a single concentration, which is 10^-5 M for most compounds. The reported endpoint is percent growth (GI% or GIPRCNT), where numbers from 0 - 100% represent growth inhibition, and numbers from -100% - 0 represent cell death. For example, a value of 40 represents 60% growth inhibition. A value of 0 means no net growth occurred over the course of the experiment. A value of -40 indicates 40% of cells at the beginning of the experiment died by the end of the experiment. A value of -100 means all cells are dead at the end of the experiment.\nNCI-60 Human Tumor Cell Lines Screen was performed using the standard one-dose NCI protocol, which is described in more detail at https://dtp.cancer.gov/discovery_development/nci-60/default.htm.\nCompounds with GIPRCNT values below 10 were considered active. Activity score was based on GIPRCNT using the following formula: […]\nScore is 0 for GIPRCNT values of 100 or above, 50 for GIPRCNT values of 0, and 100 for GIPRCNT values of -100.", "values": [
      {"smiles": "OC1CCN(CCCOc2c3ccc(Cl)cc3nc3c2oc2ccccc23)CC1", "growth": "-18% (active)"},
      {"smiles": "O=C(O)CCCCCN1C(=O)/C(=C/c2ccc(O)c(O)c2)SC1=S", "growth": "106% (inactive)"},
      {"smiles": "COc1ccc(/C=C2\\SC(=Nc3cc(C)on3)NC2=O)cc1", "growth": "99.2% (inactive)"},
      {"smiles": "CN1CCN(Cc2ccc(NC(=O)c3cncc(C#Cc4cnc5ccc(N6CCSCC6)nn45)c3)cc2C(F)(F)F)CC1", "growth": "-9.25% (active)"},
      {"smiles": "O=c1[nH]c2ccc(Cl)cc2cc1CSc1ccccc1Nc1nccc(-c2ccc(Cl)cc2)n1", "growth": "82.7% (inactive)"},
      {"smiles": "COc1ccc(/C=C2\\SC(=Nc3cc(C)[nH]n3)NC2=O)cc1", "growth": "97.3% (inactive)"},
      {"smiles": "C[C@@H](Nc1c(C#N)cnc2ccc(-c3cnc(N)nc3)cc12)c1ccccc1", "growth": "-32.6% (active)"},
      {"smiles": "NC(=O)c1c(NC(=O)c2ccc(C3CCCCC3)cc2)sc2c1CCC(=O)C2", "growth": "24.7% (inactive)"},
      {"smiles": "O=C1Nc2ccc(Cl)cc2/C1=C/c1ccc(OCC(=O)c2ccc(Br)cc2)cc1", "growth": "63% (inactive)"},
      {"smiles": "N#Cc1nc(-c2ccccc2)oc1N1CCC(CO)C1", "note": "(stereo not given)", "growth": "93.1% (inactive)"},
      {"smiles": "COc1cc(OC)c(S(=O)(=O)NNC(=O)c2ccncc2)cc1C(=O)/C=C/c1ccc(C)cc1", "growth": "72.7% (inactive)"},
      {"smiles": "Fc1ccc(-c2cc3nc(C(Cl)Cl)nc(-c4ccccc4)n3n2)cc1", "growth": "46.5% (inactive)"},
      {"smiles": "COc1cc(/C=C/C(=O)c2ccc(C)cc2)ccc1Oc1nc(NCCO)nc(N2CCOCC2)n1", "growth": "53.9% (inactive)"},
      {"smiles": "CC(C)(C)Nc1nc2c(OCCc3ccccc3)cccn2c1-c1ccc(O)cc1", "growth": "75.4% (inactive)"},
      {"smiles": "COc1cc2nc(-c3ccc(C(F)(F)F)cc3)cc(OCCCNCC3CCCO3)c2cc1OC", "note": "(stereo not given)", "growth": "28.5% (inactive)"},
      {"smiles": "CCOC(=O)c1c(Nc2ccccc2)nn2c(N)c(C#N)c(-c3ccc(OC)cc3)nc12", "growth": "85.5% (inactive)"},
      {"smiles": "Cn1ccnc1C(=O)/C=C/c1ccc(NC(=O)Nc2ccc(F)cc2)cc1", "growth": "43.1% (inactive)"},
      {"smiles": "CCOC(=O)c1c(NC(=O)c2cccc(C(F)(F)F)c2)sc2cc(O)ccc12", "growth": "75.7% (inactive)"},
      {"smiles": "COc1cccc(NC2=CC(=O)C(C)=C(C)C2=O)c1", "growth": "40% (inactive)"},
      {"smiles": "CN1CCc2c(sc3ncnc(N/N=C/c4ccc(Cl)c(Cl)c4)c23)C1", "growth": "73.2% (inactive)"},
      {"smiles": "COc1ccc([C@@H]2c3[nH]c4ccccc4c3CC3C(=O)N(C4CCN(Cc5c(F)cccc5F)CC4)CC(=O)N32)c(OC)c1", "note": "(stereo not given in full)", "growth": "39.8% [5.26 µM] (inactive)"},
      {"smiles": "Cc1nc2cnc(N)c(C#Cc3cncc(C(=O)Nc4ccc(Cl)c(C(F)(F)F)c4)c3)c2nc1C", "growth": "16.9% (inactive)"},
      {"smiles": "OC1CCN(CCCOc2c3ccccc3nc3c2oc2ccccc23)CC1", "growth": "-37.2% (active)"},
      {"smiles": "C/C(=N\\NC(N)=O)c1c(O)sc(=O)[nH]c1=O", "growth": "99.7% (inactive)"},
      {"smiles": "O=C(CCN1C(=O)/C(=C/c2ccccc2)SC1=S)N1CCOCC1", "growth": "88.5% (inactive)"},
      {"smiles": "Cc1cc2nc3c4cc(Cl)ccc4n(CC(=S)NCCN(C)C)c3nc2cc1C", "growth": "-74% (active)"},
      {"smiles": "CS(=O)(=O)c1ccc(-c2nc3ccccn3c2/C=N/Nc2nc(-c3ccc(Br)cc3)cs2)cc1", "growth": "111% (inactive)"},
      {"smiles": "N#Cc1c(-c2ccc(Cl)cc2)nc2c(-c3ccccc3)c(Nc3ccccc3)nn2c1N", "growth": "56.4% (inactive)"},
      {"smiles": "Cc1c(Nc2nnc(SCC(=O)Nc3sc4c(c3C#N)CCCC4)s2)c(=O)n(-c2ccccc2)n1C", "growth": "104% (inactive)"},
      {"smiles": "CCN1C(=S)N(CC)C2C1NN=C1SC(c3ccccc3)=CC(=O)N12", "note": "(stereo not given)", "growth": "109% (inactive)"},
      {"smiles": "O=C(CSc1nc2sc3c(c2c(=O)n1-c1ccc(Cl)cc1)CCCC3)NNC(=O)Nc1ccc(Cl)c(C(F)(F)F)c1", "growth": "29.7% (inactive)"},
      {"smiles": "COC(=O)c1ccc(NC(=S)N2CCc3ccc([N+](=O)[O-])cc3C2)cc1O", "growth": "99% (inactive)"},
      {"smiles": "CN1C(=O)N(c2ccccc2)C2N=C(N/N=C/c3ccccc3)SC21", "note": "(stereo not given)", "growth": "38.2% (inactive)"},
      {"smiles": "COC1CCN(Cc2ccc3c(NNC(=O)c4cnccn4)nc4cc(F)ccc4n23)C1", "note": "(stereo not given)", "growth": "24.2% (inactive)"},
      {"smiles": "Nc1c(C(=O)Nc2ccc(C(F)(F)F)cc2)sc2nc(-c3cnccn3)cc(-c3cccs3)c12", "growth": "83.9% (inactive)"},
      {"smiles": "COc1ccc(-n2c(SCC(=O)Nc3ccc(-c4nc5ccccc5[nH]4)cc3)nc3ccccc3c2=O)cc1", "growth": "17.5% (inactive)"},
      {"smiles": "COc1ccc(Cc2nn(CC(=O)N/N=C/c3ccc(Cl)cc3)c(=O)c3c(C)noc23)cc1", "growth": "82.1% (inactive)"},
      {"smiles": "O=C1C2=C(C(=O)c3c(O)cccc31)C(c1ccco1)c1sc(=O)[nH]c1S2", "note": "(stereo not given)", "growth": "28.1% (inactive)"},
      {"smiles": "CC1=C(C)C(=O)C(Nc2ccccc2)=C(Cl)C1=O", "growth": "9.69% (active)"},
      {"smiles": "Clc1ccc2c(OCCCN3CCOCC3)c3oc4ccccc4c3nc2c1", "growth": "19.7% (inactive)"}
    ]}
  ]
}
